SMILES strings stand for the structures. Screen size: about 190,000 compounds; about 4,100 (2.2%) were called active. The list comes from a sample in which actives are over-represented; it also holds similar structures and randomly drawn compounds. Values without a mark were called inactive.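 How the source made its calls: active means thallium flux slope and its plate-corrected score both differing from the plate sample mean at a set confidence after two filtering rounds, in either direction; inactive means the rest.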

The assay deals with Solute carrier family 12 member 5 (Homo sapiens) (UniProt Q9H2X9). As to the kind of experiment: KCC2 cotransporter modulators, thallium flux, primary screen, cell-based, HEK293 KCC2, FluoZin-2 fluorescence, MLSMR (AID 1456).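 Further: slope of fluorescence scaled to starting intensity during 10 to 20 s after thallium.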 Conditions: KCC2 cells, thallium flux FluoZin-2 fluorescence; at 10 µM.
Sequence of Solute carrier family 12 member 5 (Homo sapiens) (Q9H2X9 whole entry, looked up): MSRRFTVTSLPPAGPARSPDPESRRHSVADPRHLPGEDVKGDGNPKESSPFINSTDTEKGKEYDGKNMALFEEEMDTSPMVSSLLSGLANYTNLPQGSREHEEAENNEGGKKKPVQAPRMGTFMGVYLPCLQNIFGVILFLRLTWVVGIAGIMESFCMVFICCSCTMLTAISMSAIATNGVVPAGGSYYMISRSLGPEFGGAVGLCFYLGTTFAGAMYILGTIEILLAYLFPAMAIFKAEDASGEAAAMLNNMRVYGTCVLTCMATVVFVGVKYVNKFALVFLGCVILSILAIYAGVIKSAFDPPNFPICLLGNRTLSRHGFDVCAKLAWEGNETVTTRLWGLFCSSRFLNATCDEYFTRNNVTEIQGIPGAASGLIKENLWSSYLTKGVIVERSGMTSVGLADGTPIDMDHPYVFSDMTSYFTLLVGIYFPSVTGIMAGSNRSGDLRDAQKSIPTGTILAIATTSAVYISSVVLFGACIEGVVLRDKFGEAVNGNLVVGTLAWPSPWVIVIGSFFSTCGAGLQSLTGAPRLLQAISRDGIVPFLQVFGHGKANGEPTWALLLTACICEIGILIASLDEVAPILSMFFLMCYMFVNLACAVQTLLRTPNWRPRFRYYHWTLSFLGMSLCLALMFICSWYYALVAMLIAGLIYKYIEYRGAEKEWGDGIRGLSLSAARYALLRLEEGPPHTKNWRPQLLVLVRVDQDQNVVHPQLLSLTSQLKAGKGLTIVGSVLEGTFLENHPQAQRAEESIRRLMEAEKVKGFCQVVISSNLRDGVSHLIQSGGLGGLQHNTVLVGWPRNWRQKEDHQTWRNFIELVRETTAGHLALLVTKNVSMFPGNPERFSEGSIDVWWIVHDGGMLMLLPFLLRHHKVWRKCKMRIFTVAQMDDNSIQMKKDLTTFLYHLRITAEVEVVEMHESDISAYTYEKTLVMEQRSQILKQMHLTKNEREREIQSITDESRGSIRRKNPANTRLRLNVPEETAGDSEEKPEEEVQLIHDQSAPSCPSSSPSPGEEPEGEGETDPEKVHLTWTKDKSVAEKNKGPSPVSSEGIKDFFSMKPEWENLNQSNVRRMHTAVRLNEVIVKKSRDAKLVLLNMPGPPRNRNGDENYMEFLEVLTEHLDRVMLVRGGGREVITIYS
`Cc1nnc(SCC(=O)N2CCc3ccccc3C2)s1`: the B-score of Tl+ flux slope (higher = more flux/activation; lower = inhibition) was 0.173.

For `O=C(Nc1cc(Cl)cc(Cl)c1)C(NCCCO)c1ccccc1` (stereo not given), the B-score of Tl+ flux slope (higher = more flux/activation; lower = inhibition) was -0.607.

As to `O=C(Nc1ccc2oc(-c3ccccc3F)nc2c1)c1ccco1`, the B-score of Tl+ flux slope (higher = more flux/activation; lower = inhibition) was -4.45 (active). Take `Cc1ccc(OCc2n[nH]c(=S)n2-c2ccc(C)cc2)cc1`: the B-score of Tl+ flux slope (higher = more flux/activation; lower = inhibition) was 13.5 (active). In the case of `O=C(O)c1ccc(/C=N/Nc2nc(N3CCCCC3)nc(N3CCCCC3)n2)cc1` it was -1.4.

`O=C1Cc2ccccc2Sc2ccc(Cl)cc21`: the B-score of Tl+ flux slope (higher = more flux/activation; lower = inhibition) was 0.587. In the case of `O=C(C1CCN(c2nnc(-n3cccc3)s2)CC1)N1CCc2ccccc2C1` it was -3.67 (active); in that of `CC1CCCCN1S(=O)(=O)c1ccc(S(=O)(=O)N(CC(=O)Nc2ccccc2)Cc2cccs2)cc1` (stereo not given), 0.0298; in that of `CC1CCCN(S(=O)(=O)c2ccc(C(=O)Nc3nnc(-c4ccncc4)o3)cc2)C1` (stereo not given), -0.0172. Regarding `COC(=O)C1=C(C)NC(=O)/C1=C/c1ccc(CNS(=O)(=O)c2ccc(C)cc2)o1`, the B-score of Tl+ flux slope (higher = more flux/activation; lower = inhibition) was -0.17. For the molecule `COC(=O)c1cc(S(=O)(=O)N2CCC(C(N)=O)CC2)oc1C`, the B-score of Tl+ flux slope (higher = more flux/activation; lower = inhibition) was 0.506. Under `CC(=O)NCc1ccc(S(=O)(=O)NC2CCN(Cc3ccccc3)CC2)cc1` stands -1.54; under `CC(C)CNC(=S)NC(=O)c1ccc(Cl)cc1`, 33 (active); under `Cc1cccc(C(=O)NC(=S)N2CCN(c3ccc([N+](=O)[O-])cc3)CC2)c1`, 1.26. In the case of `Cc1nc(N)sc1N=Nc1c(C)n(C)n(-c2ccccc2)c1=O` it was 0.0239. For the molecule `CCOc1ccc2[nH]c(=O)c(CN(Cc3nnnn3Cc3ccccc3)CC3CCCO3)cc2c1` (stereo not given), the B-score of Tl+ flux slope (higher = more flux/activation; lower = inhibition) is 0.154. As to `O=C1/C(=C/c2ccc3c(c2)OCO3)CCC/C1=C\c1ccc2c(c1)OCO2`, the B-score of Tl+ flux slope (higher = more flux/activation; lower = inhibition) is 0.12. `COc1ccc(CCNC(=O)CSc2nc3[nH]ncc3c(=O)n2-c2cccc(C(F)(F)F)c2)cc1OC`: the B-score of Tl+ flux slope (higher = more flux/activation; lower = inhibition) was 1.1. On to `Cc1cc(C(=O)CSc2nc(N)cc(=O)[nH]2)c(C)n1Cc1ccco1`, for which the B-score of Tl+ flux slope (higher = more flux/activation; lower = inhibition) was -0.287. In the case of `CN1CCN(c2ncc3c(n2)CC(c2ccccc2F)CC3=O)CC1` (stereo not given) it was -1.12. Turning to `S=C(Cc1ccc(Cl)cc1)N1CCOCC1`, the B-score of Tl+ flux slope (higher = more flux/activation; lower = inhibition) is 0.203. In the case of `CCCc1c(C(=O)O)cnn1-c1ccc(Cl)cc1`, the B-score of Tl+ flux slope (higher = more flux/activation; lower = inhibition) is -0.00741. Under `Nc1nnnn1CC(=O)N/N=C/c1ccc(-c2cccc(Cl)c2)o1` stands -0.38. Regarding `Cc1ccccc1NC(=O)c1ccccc1`, the B-score of Tl+ flux slope (higher = more flux/activation; lower = inhibition) is 0.272. In the case of `C=CCNC(=S)NNC(=O)c1ccc(Br)o1` it was 0.645; in that of `CCCc1nc2c(C)cc(-c3nc4ccccc4n3C)cc2n1Cc1ccc(-c2ccccc2C(=O)O)cc1`, -4.55 (active). In the case of `COc1ccc(C2/C=C\CN(CC(C)C)CC(=O)N2Cc2ccc(F)cc2)cc1` (stereo not given) it was -1.57. In the case of `O=C(Nc1nnc(-c2ccc(Cl)cc2)o1)c1ccccc1Br` it was 35.2 (active).

For `CCOC(=O)c1cn(CC)c2cc(F)c(F)cc2c1=O`, the B-score of Tl+ flux slope (higher = more flux/activation; lower = inhibition) is -0.139. In the case of `O=S(=O)(c1ccc(F)cc1)N1CCN(C(=S)NCc2ccco2)CC1` it was -3.94 (active). Under `Cc1cc(OCCCCOc2ccc(C#N)cc2)ccc1[N+](=O)[O-]` stands 2.16. As to `COc1ccc(-n2cnnc2SCC(=O)Nc2cccc([N+](=O)[O-])c2)cc1`, the B-score of Tl+ flux slope (higher = more flux/activation; lower = inhibition) is 0.774.

For `COC(=O)c1sc(NC(=O)c2ccc(OC)cc2OC)nc1C`, the B-score of Tl+ flux slope (higher = more flux/activation; lower = inhibition) is -0.264.

For `CCOC(=O)C1CCN(CCC(=O)Nc2cccc(C)c2)CC1`, the B-score of Tl+ flux slope (higher = more flux/activation; lower = inhibition) is 0.406. In the case of `Cn1cnc(S(=O)(=O)Nc2ccc3c(c2)OCCO3)c1` it was 1.1. As for `COc1ccc(NC(=O)C2=C(C)NC(=O)NC2c2ccccc2[N+](=O)[O-])cc1` (stereo not given), the B-score of Tl+ flux slope (higher = more flux/activation; lower = inhibition) is -1.15. On to `O=C(CNC(=O)c1ccc(-c2ccccc2)cc1)OCc1ccc(Cl)cc1`, for which the B-score of Tl+ flux slope (higher = more flux/activation; lower = inhibition) is 0.889. Consider `C/C(=N\NC(=O)C(N)=O)c1ccc2c(c1)OCCO2`, for which the B-score of Tl+ flux slope (higher = more flux/activation; lower = inhibition) was 0.474. For `Clc1ccc(C[n+]2cc(-c3ccccc3)n3c2CCC3)cc1`, the B-score of Tl+ flux slope (higher = more flux/activation; lower = inhibition) is 0.476.

As for `CCCCSc1[nH]c(=O)c(C(=O)OCC)cc1C#N`, the B-score of Tl+ flux slope (higher = more flux/activation; lower = inhibition) is 13 (active). Take `Cc1nnc(SC(C(=O)c2ccccc2)c2ccccc2)[nH]c1=O` (stereo not given): the B-score of Tl+ flux slope (higher = more flux/activation; lower = inhibition) is -0.235. Under `COc1ccccc1-n1cn[nH]c1=S` stands 0.0347; under `CC[C@@H](C)[C@@H](C(=O)N1CCN(C(=O)OC(C)(C)C)CC1)n1cc(CCC(=O)O)nn1`, 3.74 (active); under `CCOc1ccc(NC(=S)N2CCCCCC2)cc1`, -0.294. With `O=C(Cn1cnc2ccccc2c1=O)Nc1cccc(S(=O)(=O)N2CCCCC2)c1`, the B-score of Tl+ flux slope (higher = more flux/activation; lower = inhibition) is 0.0725. As for `Cc1cccc(NC(=O)/C(=C\c2ccco2)NC(=O)c2ccccc2)c1`, the B-score of Tl+ flux slope (higher = more flux/activation; lower = inhibition) is 0.0694. As to `CC(C)Oc1ccc(CCC(=O)NNC(=S)NCc2ccccc2)cc1`, the B-score of Tl+ flux slope (higher = more flux/activation; lower = inhibition) is -1.38.

Turning to `NCCCCCC(=O)N/N=C/c1ccc2nccnc2c1`, the B-score of Tl+ flux slope (higher = more flux/activation; lower = inhibition) was 1.4. Turning to `Cc1ccc(C)c(NC(=O)C(OC(=O)c2ccc(C)s2)c2ccccc2)c1` (stereo not given), the B-score of Tl+ flux slope (higher = more flux/activation; lower = inhibition) was 0.676. `Cc1ccccc1Nc1c(-c2ccccc2)nc2ncccn12`: the B-score of Tl+ flux slope (higher = more flux/activation; lower = inhibition) was -0.0089.

Values taken from PubChem BioAssay AID1456 (Vanderbilt High Throughput Screening Facility, 2008).
